“And” between values parts separate entries of the source, which are not always exact repeats. Identical values can stand only once. Inconclusive results are not listed. The source made the active and inactive calls. Calls come from the whole dose curve; as a rule, active = well fitted curve in the direction sought with a large enough effect; inconclusive = small, poorly fitted or top-dose-only effect, or another doubt; inactive = no such curve, though single readings can be large; an effect the other way counts as inactive or inconclusive.
Legend:
[1] = biological target: Cellular tumor antigen p53 (Homo sapiens) (UniProt P04637); test: Primary qHTS for small molecule compounds that upregulate eGFP-tagged delta133p53alpha (in N-terminal) cells. (AID 2060322); conditions: NCI-H358 eGFP-delta133p53alpha fluorescence, 24 h; activation: hits give high values; note: nearly all actives have a fitted effect of over 75% in size; note: potency is the fitted concentration of half-maximal effect;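 for activation: cells pre-induced with doxycycline then dosed without doxycycline; series mostly up to about 56 µM; 0% = DMSO vehicle and 100% = reference activator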
Chain of Cellular tumor antigen p53 (Homo sapiens) (P04637 whole entry, looked up): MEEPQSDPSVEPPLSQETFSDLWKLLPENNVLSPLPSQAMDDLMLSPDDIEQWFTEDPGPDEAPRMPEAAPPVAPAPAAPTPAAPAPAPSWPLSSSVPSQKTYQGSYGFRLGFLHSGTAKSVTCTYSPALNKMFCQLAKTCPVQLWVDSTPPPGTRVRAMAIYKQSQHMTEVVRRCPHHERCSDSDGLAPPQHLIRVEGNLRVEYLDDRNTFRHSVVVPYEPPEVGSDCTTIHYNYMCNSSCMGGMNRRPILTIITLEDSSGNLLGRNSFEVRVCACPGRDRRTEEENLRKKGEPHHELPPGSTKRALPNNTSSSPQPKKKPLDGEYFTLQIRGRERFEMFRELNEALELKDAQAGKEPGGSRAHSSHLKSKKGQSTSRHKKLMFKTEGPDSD
Summary of the method: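 NCI-H358 cells pre-induced 24 h with 10 ng/ml doxycycline for eGFP-delta133p53alpha, plated dox-free and exposed 24 h at 37C to titrated compounds. Fixed, Hoechst-stained; gated GFP peak intensity by laser scanning cytometry, normalized to DMSO (0%) and 57.5 uM 5-azacytidine (100%).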

[2] = biological target: Aldehyde dehydrogenase, mitochondrial (Homo sapiens) (UniProt P05091); test: qHTS for Inhibitors of the Aldehyde Dehydrogenase Family (ALDH2) Primary screen (AID 2061308);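 note: plate controls were vehicle for no effect and reference inhibitor for full effect; nearly all actives have a fitted effect of over 55% in size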
[3] = BET inhibitor-based combinations targeting novel dependencies in MECOM-rearranged (r) AML: MV-4-11 cell line (AID 2202233); note: potency is the fitted concentration of half-maximal effect; nearly all actives have a fitted effect of over 45% in size
Summary of the method: (§1)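 Luminescent ATP readout (CellTiter-Glo, 15 min at room temperature) after 48 hr drug exposure gave viability. Dose-response curves, normalized to DMSO and empty-well controls, were summarized as area under the curve and its mean-centred Z-score.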

[4] = BET inhibitor-based combinations targeting novel dependencies in MECOM-rearranged (r) AML: AML-194 cell line (AID 2202237; note: potency is the fitted concentration of half-maximal effect; nearly all actives have a fitted effect of over 40% in size)
Summary of the method: (§2)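 Luminescent ATP readout (CellTiter-Glo) after 48 hr drug exposure gives viability. Curves span 11 concentrations and are normalized to DMSO and empty wells. Activity is reported as area under the curve and its Z-transform within each cell line.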

[5] = biological target: Retinaldehyde dehydrogenase 3 (Homo sapiens) (UniProt P47895); test: qHTS for Inhibitors of the Aldehyde Dehydrogenase Family (ALDH1A3) Validation screen (AID 2061312); note: % is set by controls: 0 for no effect and ±100 for the full control effect; nearly all actives have a fitted effect of over 45% in size
[6] = BET inhibitor-based combinations targeting novel dependencies in MECOM-rearranged (r) AML: SET-2 cell line (AID 2202231); conditions: SET-2 AML cells viability, CellTiter-Glo luminescence, 48 h; viability: hits give low values, concentration not given here; note: potency is the fitted concentration of half-maximal effect; nearly all actives have a fitted effect of over 35% in size
Summary of the method: as §2

[7] = BET inhibitor-based combinations targeting novel dependencies in MECOM-rearranged (r) AML: OCI-AML3 cell line (AID 2202232); conditions: Potency: OCI-AML3 viability; note: potency is the fitted concentration of half-maximal effect; nearly all actives have a fitted effect of over 35% in size
Summary of the method: as §2

[8] = BET inhibitor-based combinations targeting novel dependencies in MECOM-rearranged (r) AML: HNT-34 cell line (AID 2202234); note: potency is the fitted concentration of half-maximal effect; nearly all actives have a fitted effect of over 35% in size
Summary of the method: as §1

[9] = BET inhibitor-based combinations targeting novel dependencies in MECOM-rearranged (r) AML: UCSD-AML1 cell line (AID 2202235); note: potency is the fitted concentration of half-maximal effect; nearly all actives have a fitted effect of over 40% in size
Summary of the method: as §1

[10] = BET inhibitor-based combinations targeting novel dependencies in MECOM-rearranged (r) AML: AML-191 cell line (AID 2202236; note: potency is the fitted concentration of half-maximal effect; nearly all actives have a fitted effect of over 35% in size)
Summary of the method: as §2

[11] = biological target: Retinaldehyde dehydrogenase 3 (Homo sapiens) (UniProt P47895); test: qHTS for Inhibitors of the Aldehyde Dehydrogenase Family (ALDH1A3) Confirmatory screens (AID 2061311); note: potency is the fitted concentration of half-maximal effect; nearly all actives have a fitted effect of over 60% in size
[12] = biological target: Aldehyde dehydrogenase 1A1 (Homo sapiens) (UniProt P00352); test: qHTS for Inhibitors of the Aldehyde Dehydrogenase Family (ALDH1A1) Confirmatory screens (AID 2061316); note: % is set by controls: 0 for no effect and ±100 for the full control effect; nearly all actives have a fitted effect of over 65% in size

COc1ccc(Cn2ccc3ccc(C(=O)NO)cc32)cc1
active: Potency [3] 20.9 µM | Potency [4] 18.6 µM
inactive: activation [1] 20.3% and -6.7% | Potency [2]

O=c1c(-c2ccc(O)cc2)coc2cc(O[C@@H]3O[C@H](CO)[C@H](O)[C@H](O)[C@H]3O)ccc12
inactive: activation [1] 8.65% | Potency [5]

C=CC(=O)Nc1cccc(Nc2nc(Nc3ccc(NC4CN(CCF)C4)cc3OC)ncc2C(F)(F)F)c1
inactive: Potency [2]
active: Potency [1] 7.57 µM | Potency [6] 18.6 µM | Potency [7] 16.6 µM | Potency [3] 2.63 µM | Potency [8] 3.32 µM | Potency [9] 9.34 µM | Potency [10] 13.2 µM | Potency [4] 13.2 µM

CCOc1cc(N2CCC(O)CC2)ccc1Nc1ncc2c(n1)N(C1CCCC1)CCC(=O)N2C
inactive: activation [1] 4.33% | Potency [12]
active: Potency [11] 20.1 µM

COc1cc(N2CCN(C)CC2)ccc1Nc1nccc(-c2cn(C)c3cnccc23)n1
inactive: Potency [2]
active: Potency [1] 26.9 µM | Potency [6] 20.9 µM | Potency [7] 14.8 µM | Potency [3] 0.372 µM | Potency [8] 13.2 µM | Potency [10] 13.2 µM

CN(C)Cc1c(C(=O)NCCOc2ccc(C(=O)NO)cc2)oc2ccccc12
inactive: Potency [2]
active: Potency [1] 21.7 µM | Potency [6] 0.662 µM | Potency [7] 0.59 µM | Potency [3] 0.263 µM | Potency [8] 0.934 µM | Potency [9] 0.662 µM | Potency [10] 0.742 µM | Potency [4] 0.934 µM

CCCS(=O)c1ccc2nc(NC(=O)OC)[nH]c2c1 (stereo unspecified)
inactive: activation [1] -21.8% and -4.96% | Potency [2]
active: Potency [7] 26.3 µM | Potency [3] 23.5 µM | Potency [8] 13.2 µM | Potency [10] 8.33 µM | Potency [4] 11.8 µM
